# Experimental data as given in PMC7862700, “An all-to-all approach to the identification of sequence-specific readers for epigenetic DNA modifications on cytosine”.
# What was measured:
# Assay in all cases: DAPPL (digital affinity profiling via proximity ligation, sequencing); 10 mM Tris-HCl pH 7.5, 50 mM NaCl, 1 mM DTT, 4% glycerol, room temperature, 30 min; GST-TFs on glutathione beads, 16-mer random dsDNA library, 0.1% formaldehyde crosslink after washing; high values mean tight binding
# FLI1 = target: T1, FLI1 (Homo sapiens, UniProt Q01543 1-452); conditions: protein: recombinant; tags: N-terminal GST; dsDNA, one strand shown
# T1 sequence: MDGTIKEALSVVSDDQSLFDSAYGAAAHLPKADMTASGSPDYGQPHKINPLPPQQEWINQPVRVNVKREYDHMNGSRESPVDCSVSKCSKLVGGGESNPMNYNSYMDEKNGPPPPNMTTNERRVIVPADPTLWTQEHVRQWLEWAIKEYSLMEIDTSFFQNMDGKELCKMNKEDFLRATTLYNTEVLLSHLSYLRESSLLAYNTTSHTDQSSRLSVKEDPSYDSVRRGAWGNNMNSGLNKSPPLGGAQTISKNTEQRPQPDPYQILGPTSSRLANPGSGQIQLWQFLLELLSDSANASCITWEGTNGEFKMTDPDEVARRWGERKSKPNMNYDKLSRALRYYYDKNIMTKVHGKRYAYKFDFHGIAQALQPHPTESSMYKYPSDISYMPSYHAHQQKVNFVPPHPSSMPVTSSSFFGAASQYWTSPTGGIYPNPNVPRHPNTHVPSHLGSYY
# Method in brief: (§1)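 A tag-only sample was pooled with DNA-barcoded human transcription factors that had been expressed in yeast as GST fusions and captured on glutathione beads. The pools were incubated for 30 min at room temperature with 200 nmole of a random double-stranded 16-mer DNA library in Tris/NaCl/DTT/glycerol buffer, then washed, crosslinked with 0.1% formaldehyde, proximity-ligated (BsaI/T4 ligase, 1 h, 37 °C), PCR-amplified and sequenced on an Illumina NextSeq500. Binding signal is each hexamer's read frequency for a factor divided by its frequency for the tag-only sample.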
# ELK1 = target: T2, ELK1 (Homo sapiens, UniProt P19419 1-428); conditions: protein: recombinant; tags: N-terminal GST; dsDNA, one strand shown
# T2 sequence: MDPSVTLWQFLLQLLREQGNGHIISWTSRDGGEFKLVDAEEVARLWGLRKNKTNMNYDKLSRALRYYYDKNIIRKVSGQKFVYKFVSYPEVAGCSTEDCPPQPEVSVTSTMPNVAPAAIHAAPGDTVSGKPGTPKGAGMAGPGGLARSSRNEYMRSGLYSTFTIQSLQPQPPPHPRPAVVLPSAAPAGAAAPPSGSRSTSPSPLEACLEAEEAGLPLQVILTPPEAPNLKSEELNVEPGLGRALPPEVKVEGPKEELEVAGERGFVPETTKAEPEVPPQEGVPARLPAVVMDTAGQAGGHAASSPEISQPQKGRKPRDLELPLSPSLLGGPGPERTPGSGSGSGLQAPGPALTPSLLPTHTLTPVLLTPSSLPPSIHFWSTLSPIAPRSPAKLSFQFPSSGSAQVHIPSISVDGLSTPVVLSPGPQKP
# Method in brief: as §1
# GABPA = target: T3, GABPA (Homo sapiens, UniProt Q06546 1-454); conditions: protein: recombinant; tags: N-terminal GST; dsDNA, one strand shown
# T3 sequence: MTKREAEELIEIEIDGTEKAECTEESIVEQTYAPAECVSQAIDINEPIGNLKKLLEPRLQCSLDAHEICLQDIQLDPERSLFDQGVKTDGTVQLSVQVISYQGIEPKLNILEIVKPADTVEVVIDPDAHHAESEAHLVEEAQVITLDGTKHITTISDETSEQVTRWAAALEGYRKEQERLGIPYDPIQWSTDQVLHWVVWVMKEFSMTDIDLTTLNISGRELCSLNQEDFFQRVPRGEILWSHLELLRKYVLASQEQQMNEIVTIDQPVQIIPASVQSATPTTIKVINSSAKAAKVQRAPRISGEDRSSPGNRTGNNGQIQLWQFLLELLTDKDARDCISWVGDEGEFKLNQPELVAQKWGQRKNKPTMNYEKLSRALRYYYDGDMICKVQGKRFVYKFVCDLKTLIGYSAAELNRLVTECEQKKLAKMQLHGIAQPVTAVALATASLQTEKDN
# Method in brief: as §1
# ERG = target: T4, ERG (Homo sapiens, UniProt P11308 1-479); conditions: protein: recombinant; tags: N-terminal GST; dsDNA, one strand shown
# T4 sequence: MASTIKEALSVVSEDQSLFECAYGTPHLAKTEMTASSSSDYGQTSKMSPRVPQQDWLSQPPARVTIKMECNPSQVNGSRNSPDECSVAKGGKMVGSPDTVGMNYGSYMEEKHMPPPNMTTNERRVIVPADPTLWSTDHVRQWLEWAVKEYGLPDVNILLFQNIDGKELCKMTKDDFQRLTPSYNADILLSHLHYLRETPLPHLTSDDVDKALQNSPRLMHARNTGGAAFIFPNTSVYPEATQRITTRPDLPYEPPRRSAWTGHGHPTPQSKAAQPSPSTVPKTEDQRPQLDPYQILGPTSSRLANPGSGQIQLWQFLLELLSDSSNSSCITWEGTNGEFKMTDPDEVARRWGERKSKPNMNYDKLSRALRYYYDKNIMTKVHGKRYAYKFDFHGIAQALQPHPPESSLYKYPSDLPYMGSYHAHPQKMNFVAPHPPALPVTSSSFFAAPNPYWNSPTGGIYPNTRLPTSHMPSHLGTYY
# Method in brief: as §1
# ELF1 = ELF1 (Homo sapiens, UniProt P32519 1-619); conditions: protein: recombinant; tags: N-terminal GST; dsDNA, one strand shown
# Sequence of ELF1 (P32519 whole entry): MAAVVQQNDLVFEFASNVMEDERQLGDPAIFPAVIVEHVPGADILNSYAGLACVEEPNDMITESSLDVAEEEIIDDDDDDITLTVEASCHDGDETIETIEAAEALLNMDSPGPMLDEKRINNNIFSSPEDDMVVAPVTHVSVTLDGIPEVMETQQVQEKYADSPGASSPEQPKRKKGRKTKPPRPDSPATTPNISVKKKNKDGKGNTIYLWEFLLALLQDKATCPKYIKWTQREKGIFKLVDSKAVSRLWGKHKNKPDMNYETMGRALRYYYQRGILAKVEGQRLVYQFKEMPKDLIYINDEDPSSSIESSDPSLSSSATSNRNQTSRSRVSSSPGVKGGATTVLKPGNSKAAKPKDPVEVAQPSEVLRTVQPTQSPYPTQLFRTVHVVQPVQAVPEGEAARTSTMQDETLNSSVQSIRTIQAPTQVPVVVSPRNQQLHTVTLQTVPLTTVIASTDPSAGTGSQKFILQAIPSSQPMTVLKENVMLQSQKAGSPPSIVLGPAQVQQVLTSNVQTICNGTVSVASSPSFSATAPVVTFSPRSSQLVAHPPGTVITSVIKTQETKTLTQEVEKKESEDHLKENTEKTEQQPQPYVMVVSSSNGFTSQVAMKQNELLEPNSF
# Method in brief: as §1
# EHF = target: T5, EHF (Homo sapiens, UniProt Q9NZC4 1-300); conditions: protein: recombinant; tags: N-terminal GST; dsDNA, one strand shown
# T5 sequence: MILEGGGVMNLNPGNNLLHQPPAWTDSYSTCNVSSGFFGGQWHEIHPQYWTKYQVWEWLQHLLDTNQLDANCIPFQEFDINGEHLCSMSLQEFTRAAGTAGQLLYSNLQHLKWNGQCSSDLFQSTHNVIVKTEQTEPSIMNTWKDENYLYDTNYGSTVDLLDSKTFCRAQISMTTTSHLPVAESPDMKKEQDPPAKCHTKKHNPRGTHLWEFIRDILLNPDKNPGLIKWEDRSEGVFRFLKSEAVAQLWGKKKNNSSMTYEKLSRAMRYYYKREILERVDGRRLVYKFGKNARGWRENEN
# Method in brief: as §1
# SPI1 = SPI1 (Homo sapiens, UniProt P17947 1-270); conditions: protein: recombinant; tags: N-terminal GST; dsDNA, one strand shown
# Method in brief: as §1
# SPIB = SPIB (Homo sapiens, UniProt Q01892 1-262); conditions: protein: recombinant; tags: N-terminal GST; dsDNA, one strand shown
# Sequence of SPIB (Q01892 whole entry): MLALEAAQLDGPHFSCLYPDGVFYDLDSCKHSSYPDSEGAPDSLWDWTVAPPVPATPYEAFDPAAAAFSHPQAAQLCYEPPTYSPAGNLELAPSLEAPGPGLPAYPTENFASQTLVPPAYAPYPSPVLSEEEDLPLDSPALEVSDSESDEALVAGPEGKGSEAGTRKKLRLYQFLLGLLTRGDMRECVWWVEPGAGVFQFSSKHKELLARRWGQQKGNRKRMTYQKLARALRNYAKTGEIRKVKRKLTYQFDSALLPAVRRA
# Method in brief: as §1
# ELK3 = target: T6, ELK3 (Homo sapiens, UniProt P41970 1-407); conditions: protein: recombinant; tags: N-terminal GST; dsDNA, one strand shown
# T6 sequence: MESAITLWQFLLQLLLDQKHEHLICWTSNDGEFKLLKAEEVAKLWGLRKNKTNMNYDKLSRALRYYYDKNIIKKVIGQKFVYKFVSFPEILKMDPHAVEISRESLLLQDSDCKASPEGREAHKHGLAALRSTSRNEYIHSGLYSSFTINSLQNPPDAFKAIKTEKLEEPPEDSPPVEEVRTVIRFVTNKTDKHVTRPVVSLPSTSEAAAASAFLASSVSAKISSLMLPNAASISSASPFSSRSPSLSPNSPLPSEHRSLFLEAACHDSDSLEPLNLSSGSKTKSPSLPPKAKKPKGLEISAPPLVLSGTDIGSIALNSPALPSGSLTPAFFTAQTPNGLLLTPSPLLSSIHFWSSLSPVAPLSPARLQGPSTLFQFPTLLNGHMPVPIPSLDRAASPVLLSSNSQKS
# Method in brief: as §1
# FEV = target: T7, FEV (Homo sapiens, UniProt Q99581 1-238); conditions: protein: recombinant; tags: N-terminal GST; dsDNA, one strand shown
# T7 sequence: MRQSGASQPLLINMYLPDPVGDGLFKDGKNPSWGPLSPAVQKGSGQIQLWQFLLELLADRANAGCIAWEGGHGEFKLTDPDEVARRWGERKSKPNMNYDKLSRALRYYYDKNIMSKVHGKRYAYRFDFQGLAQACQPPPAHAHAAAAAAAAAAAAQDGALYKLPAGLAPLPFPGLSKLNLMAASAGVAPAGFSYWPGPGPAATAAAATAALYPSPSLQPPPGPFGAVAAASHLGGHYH
# Method in brief: as §1
# ETV5 = ETV5 (Homo sapiens, UniProt P41161 1-510); conditions: protein: recombinant; tags: N-terminal GST; dsDNA, one strand shown
# Sequence of ETV5 (P41161 whole entry): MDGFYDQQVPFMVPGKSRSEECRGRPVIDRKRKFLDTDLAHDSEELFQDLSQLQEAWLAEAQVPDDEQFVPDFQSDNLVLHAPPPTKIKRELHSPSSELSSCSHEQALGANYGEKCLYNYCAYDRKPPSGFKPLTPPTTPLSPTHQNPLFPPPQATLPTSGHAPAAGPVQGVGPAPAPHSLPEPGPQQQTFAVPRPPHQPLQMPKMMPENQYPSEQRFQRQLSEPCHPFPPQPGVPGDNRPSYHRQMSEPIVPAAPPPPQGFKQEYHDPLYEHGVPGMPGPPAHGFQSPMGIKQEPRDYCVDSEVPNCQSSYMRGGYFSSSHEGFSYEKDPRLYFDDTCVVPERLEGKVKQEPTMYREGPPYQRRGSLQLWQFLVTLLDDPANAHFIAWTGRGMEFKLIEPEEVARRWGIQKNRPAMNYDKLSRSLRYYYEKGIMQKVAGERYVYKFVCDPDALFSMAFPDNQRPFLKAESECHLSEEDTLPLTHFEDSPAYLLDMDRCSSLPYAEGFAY
# Method in brief: as §1
# HSF1 = HSF1 (Homo sapiens, UniProt Q00613 1-529); conditions: protein: recombinant; tags: N-terminal GST; chain copies: 3; dsDNA, one strand shown
# Sequence of HSF1 (Q00613 whole entry): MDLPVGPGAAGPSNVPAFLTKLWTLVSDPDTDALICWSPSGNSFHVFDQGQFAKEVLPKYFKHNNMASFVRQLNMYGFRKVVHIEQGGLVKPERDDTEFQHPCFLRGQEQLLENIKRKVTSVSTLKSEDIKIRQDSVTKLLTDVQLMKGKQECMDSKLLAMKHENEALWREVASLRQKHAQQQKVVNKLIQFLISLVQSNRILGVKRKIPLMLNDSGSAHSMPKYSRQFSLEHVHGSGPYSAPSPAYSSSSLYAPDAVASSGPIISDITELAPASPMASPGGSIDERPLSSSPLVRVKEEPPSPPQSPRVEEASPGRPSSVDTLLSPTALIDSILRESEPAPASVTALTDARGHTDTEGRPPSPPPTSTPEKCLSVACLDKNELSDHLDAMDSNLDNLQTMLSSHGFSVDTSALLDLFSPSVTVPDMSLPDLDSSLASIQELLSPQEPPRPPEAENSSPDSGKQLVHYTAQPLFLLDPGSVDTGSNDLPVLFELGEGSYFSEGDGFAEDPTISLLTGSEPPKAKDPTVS
# Method in brief: as §1
# SPIC = target: T8, SPIC (Homo sapiens, UniProt Q8N5J4 1-248); conditions: protein: recombinant; tags: N-terminal GST; dsDNA, one strand shown
# T8 sequence: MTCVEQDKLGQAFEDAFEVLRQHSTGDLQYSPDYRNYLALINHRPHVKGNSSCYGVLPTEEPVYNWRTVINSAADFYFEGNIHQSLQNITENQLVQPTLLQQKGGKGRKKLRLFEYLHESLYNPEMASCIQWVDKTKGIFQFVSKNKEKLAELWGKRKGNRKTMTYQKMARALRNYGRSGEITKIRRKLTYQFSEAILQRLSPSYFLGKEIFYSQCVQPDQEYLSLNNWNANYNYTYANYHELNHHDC
# Method in brief: as §1
# ELF4 = ELF4 (Homo sapiens, UniProt Q99607 1-663); conditions: protein: recombinant; tags: N-terminal GST; dsDNA, one strand shown
# Sequence of ELF4 (Q99607 whole entry): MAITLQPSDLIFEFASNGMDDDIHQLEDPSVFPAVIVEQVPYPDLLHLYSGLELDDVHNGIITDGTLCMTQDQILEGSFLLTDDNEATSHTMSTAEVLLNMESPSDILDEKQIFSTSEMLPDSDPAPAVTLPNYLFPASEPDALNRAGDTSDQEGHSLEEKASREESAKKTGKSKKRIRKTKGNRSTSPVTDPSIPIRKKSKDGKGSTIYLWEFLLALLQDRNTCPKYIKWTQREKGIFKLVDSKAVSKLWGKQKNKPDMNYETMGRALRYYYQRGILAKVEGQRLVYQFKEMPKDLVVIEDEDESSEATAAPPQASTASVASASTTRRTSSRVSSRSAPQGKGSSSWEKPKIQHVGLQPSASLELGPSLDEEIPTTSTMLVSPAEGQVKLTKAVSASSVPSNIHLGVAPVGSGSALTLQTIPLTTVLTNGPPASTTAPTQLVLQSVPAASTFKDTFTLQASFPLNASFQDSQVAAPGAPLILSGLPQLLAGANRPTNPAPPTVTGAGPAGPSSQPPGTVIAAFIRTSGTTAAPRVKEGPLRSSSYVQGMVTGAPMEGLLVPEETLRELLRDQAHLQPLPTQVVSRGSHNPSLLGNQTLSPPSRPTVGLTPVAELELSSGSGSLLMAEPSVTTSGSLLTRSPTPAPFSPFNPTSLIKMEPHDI
# Method in brief: as §1
# ELK4 = target: T9, ELK4 (Homo sapiens, UniProt P28324-2 1-405); conditions: protein: recombinant; tags: N-terminal GST; dsDNA, one strand shown
# T9 sequence: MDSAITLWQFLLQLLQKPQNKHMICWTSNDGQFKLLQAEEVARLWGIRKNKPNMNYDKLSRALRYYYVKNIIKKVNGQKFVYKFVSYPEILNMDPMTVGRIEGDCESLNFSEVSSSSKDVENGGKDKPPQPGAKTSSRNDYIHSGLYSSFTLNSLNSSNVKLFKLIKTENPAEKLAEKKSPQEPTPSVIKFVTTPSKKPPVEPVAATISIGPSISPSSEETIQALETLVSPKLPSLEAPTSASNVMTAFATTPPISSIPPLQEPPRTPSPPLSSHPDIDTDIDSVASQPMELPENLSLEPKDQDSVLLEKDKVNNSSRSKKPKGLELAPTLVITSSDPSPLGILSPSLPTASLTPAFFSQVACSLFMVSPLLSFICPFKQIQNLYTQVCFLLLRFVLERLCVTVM
# Method in brief: as §1
# ETV2 = target: T10, ETV2 (Homo sapiens, UniProt O00321 1-342); conditions: protein: recombinant; tags: N-terminal GST; dsDNA, one strand shown
# T10 sequence: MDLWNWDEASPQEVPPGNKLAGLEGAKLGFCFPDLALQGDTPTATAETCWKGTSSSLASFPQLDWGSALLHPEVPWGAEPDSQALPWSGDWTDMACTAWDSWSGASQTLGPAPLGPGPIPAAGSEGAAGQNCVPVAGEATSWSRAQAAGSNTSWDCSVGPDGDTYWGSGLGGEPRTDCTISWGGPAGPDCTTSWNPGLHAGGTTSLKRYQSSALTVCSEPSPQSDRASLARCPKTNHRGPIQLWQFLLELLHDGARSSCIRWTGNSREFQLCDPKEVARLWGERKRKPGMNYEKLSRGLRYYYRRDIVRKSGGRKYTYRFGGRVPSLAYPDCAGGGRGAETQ
# Method in brief: as §1
# ELF3 = target: T11, ELF3 (Homo sapiens, UniProt P78545 1-371); conditions: protein: recombinant; tags: N-terminal GST; dsDNA, one strand shown
# T11 sequence: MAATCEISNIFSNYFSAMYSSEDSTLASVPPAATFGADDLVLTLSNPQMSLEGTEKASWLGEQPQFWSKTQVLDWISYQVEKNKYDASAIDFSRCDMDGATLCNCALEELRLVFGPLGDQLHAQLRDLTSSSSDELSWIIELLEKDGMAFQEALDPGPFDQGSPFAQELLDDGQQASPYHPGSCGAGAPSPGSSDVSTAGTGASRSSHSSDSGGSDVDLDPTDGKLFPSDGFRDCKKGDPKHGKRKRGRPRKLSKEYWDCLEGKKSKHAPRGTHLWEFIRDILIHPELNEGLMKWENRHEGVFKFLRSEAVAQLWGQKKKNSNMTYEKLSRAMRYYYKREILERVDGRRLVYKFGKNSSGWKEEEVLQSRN
# Method in brief: as §1
# CRX = CRX (Homo sapiens, UniProt O43186 1-299); conditions: protein: recombinant; tags: N-terminal GST; dsDNA, one strand shown
# Sequence of CRX (O43186 whole entry): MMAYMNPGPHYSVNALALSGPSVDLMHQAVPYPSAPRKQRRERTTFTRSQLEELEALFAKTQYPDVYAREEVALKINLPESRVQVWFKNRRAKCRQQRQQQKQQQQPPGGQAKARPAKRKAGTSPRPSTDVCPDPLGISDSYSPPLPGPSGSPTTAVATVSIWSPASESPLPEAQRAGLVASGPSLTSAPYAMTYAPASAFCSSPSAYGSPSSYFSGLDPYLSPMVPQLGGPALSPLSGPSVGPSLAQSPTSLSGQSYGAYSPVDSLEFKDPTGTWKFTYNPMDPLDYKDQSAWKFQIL
# Method in brief: as §1
# ETV1 = ETV1 (Homo sapiens, UniProt P50549 1-477); conditions: protein: recombinant; tags: N-terminal GST; dsDNA, one strand shown
# Sequence of ETV1 (P50549 whole entry): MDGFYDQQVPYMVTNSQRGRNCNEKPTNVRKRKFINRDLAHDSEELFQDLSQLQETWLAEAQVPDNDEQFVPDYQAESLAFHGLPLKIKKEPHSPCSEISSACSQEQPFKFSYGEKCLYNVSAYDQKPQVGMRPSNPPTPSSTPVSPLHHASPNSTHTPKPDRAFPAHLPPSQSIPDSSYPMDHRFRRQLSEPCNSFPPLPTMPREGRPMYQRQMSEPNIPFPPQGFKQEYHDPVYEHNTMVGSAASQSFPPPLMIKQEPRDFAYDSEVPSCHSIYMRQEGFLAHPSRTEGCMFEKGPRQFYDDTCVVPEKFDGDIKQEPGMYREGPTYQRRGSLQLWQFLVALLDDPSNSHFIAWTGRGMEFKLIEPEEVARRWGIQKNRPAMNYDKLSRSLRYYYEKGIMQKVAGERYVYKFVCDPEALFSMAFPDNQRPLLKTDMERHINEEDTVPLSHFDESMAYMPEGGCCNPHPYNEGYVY
# Method in brief: as §1
sequence,measurement,setting,value
ATTCTT,binding signal,FLI1,"1.48 fold enrichment (6-mer frequency, TF over GST control)"
same,binding signal,ELK1,"1.44 fold enrichment (6-mer frequency, TF over GST control)"
same,binding signal,GABPA,"1.49 fold enrichment (6-mer frequency, TF over GST control)"
same,binding signal,ERG,"1.5 fold enrichment (6-mer frequency, TF over GST control)"
same,binding signal,ELF1,"1.51 fold enrichment (6-mer frequency, TF over GST control)"
same,binding signal,EHF,"1.45 fold enrichment (6-mer frequency, TF over GST control)"
same,binding signal,SPI1,"1.44 fold enrichment (6-mer frequency, TF over GST control)"
same,binding signal,SPIB,"1.56 fold enrichment (6-mer frequency, TF over GST control)"
same,binding signal,ELK3,"1.61 fold enrichment (6-mer frequency, TF over GST control)"
same,binding signal,FEV,"1.4 fold enrichment (6-mer frequency, TF over GST control)"
same,binding signal,ETV5,"1.4 fold enrichment (6-mer frequency, TF over GST control)"
same,binding signal,HSF1,"1.99 fold enrichment (6-mer frequency, TF over GST control)"
same,binding signal,SPIC,"1.56 fold enrichment (6-mer frequency, TF over GST control)"
same,binding signal,ELF4,"1.47 fold enrichment (6-mer frequency, TF over GST control)"
same,binding signal,ELK4,"1.51 fold enrichment (6-mer frequency, TF over GST control)"
same,binding signal,ETV2,"1.37 fold enrichment (6-mer frequency, TF over GST control)"
same,binding signal,ELF3,"1.45 fold enrichment (6-mer frequency, TF over GST control)"
same,binding signal,CRX,"1.77 fold enrichment (6-mer frequency, TF over GST control)"
same,binding signal,ETV1,"1.56 fold enrichment (6-mer frequency, TF over GST control)"
